The source of these data is PubChem BioAssay (NCATS).

“And” between values parts separate entries of the source, which are not always exact repeats. Equal entries are not always repeated. Records with an inconclusive call do not appear. The source made the active and inactive calls. Calls follow the shape of the dose curve; as a rule, active = well fitted activation curve with a large enough effect; inconclusive = small, poorly fitted or top-dose-only effect; inactive = no such curve, though single readings can be large or run the other way. Peptide text beside a SMILES is read from it.

Sequence of Cellular tumor antigen p53 (Homo sapiens) (P04637 whole entry, looked up): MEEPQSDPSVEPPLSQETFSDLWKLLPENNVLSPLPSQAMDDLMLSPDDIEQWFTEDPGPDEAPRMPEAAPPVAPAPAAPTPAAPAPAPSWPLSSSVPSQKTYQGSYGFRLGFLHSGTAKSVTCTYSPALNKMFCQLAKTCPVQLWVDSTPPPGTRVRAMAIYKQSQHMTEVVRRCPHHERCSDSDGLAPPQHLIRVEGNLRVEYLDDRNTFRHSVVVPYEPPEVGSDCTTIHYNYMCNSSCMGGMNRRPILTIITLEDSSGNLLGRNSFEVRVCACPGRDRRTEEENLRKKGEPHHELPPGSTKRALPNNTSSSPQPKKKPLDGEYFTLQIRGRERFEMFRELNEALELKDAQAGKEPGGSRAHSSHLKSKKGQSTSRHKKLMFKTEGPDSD

The test concerns the target Cellular tumor antigen p53 (Homo sapiens) (UniProt P04637). Kind of test: Primary qHTS for small molecule compounds that upregulate eGFP-tagged delta133p53alpha (in N-terminal) cells. (AID 2060322).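 Also: cells pre-induced with doxycycline then dosed without doxycycline; series mostly up to about 56 µM; 0% = DMSO vehicle and 100% = reference activator; nearly all actives have a fitted effect of over 75% in size.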 The following applies: NCI-H358 eGFP-delta133p53alpha fluorescence, 24 h; activation: hits give high values. Summed up:
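NCI-H358 cells pre-induced 24 h with 10 ng/ml doxycycline for eGFP-delta133p53alpha, plated dox-free and exposed 24 h at 37C to titrated compounds. Fixed, Hoechst-stained; gated GFP peak intensity by laser scanning cytometry, normalized to DMSO (0%) and 57.5 uM 5-azacytidine (100%).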
For orientation: Quantitative high-throughput screening tests each substance at several concentrations.
Take `CC1CCCC2OC2C(=O)c2c(O)cc(O)cc2CC(=O)O1` (stereo not given): the activation was 16% (inactive).

Turning to `Cc1nc(NC(=O)N2CCCC2C(N)=O)sc1-c1csc(C(C)(C)C)n1` (stereo not given), the activation is 16.1% (inactive).

`C[C@@H]1O[C@@H](O[C@@H]2[C@@H](O)[C@H](O[C@@H]3[C@@H](O)[C@@H](O)[C@H](O[C@H]4[C@H](OC(=O)[C@]56CCC(C)(C)C[C@H]5C5=CCC7[C@@]8(C)C[C@H](O)[C@H](O[C@@H]9O[C@H](C(=O)O)[C@@H](O)[C@H](O)[C@H]9O)[C@@](C)(CO)C8[C@H](O)C[C@@]7(C)[C@]5(C)CC6)OC[C@H](O)[C@@H]4O)O[C@H]3C)OC[C@H]2O)[C@H](O)[C@H](O)[C@H]1O` (stereo not given in full): the activation is -0.763% (inactive). For `CC(C)c1ccc2c(c1)C(O)CC1C(C)(C(=O)O)CCCC21C` (stereo not given), the activation is -6.11% (inactive).

For the compound `C=C1C(=O)OC[C@H]2C(C(=O)O)=CC3CC(C)(C)C[C@@]132` (stereo not given in full), the activation is 13.4% (inactive).

For `C=CCc1cc(OC)c(OC(C)C(O)c2ccc(O)c(OC)c2)c(OC)c1` (stereo not given), the activation is 4.46% (inactive). To `C[C@@H]1C(=O)O[C@H]2[C@H]1CC[C@@]1(C)C(=O)C=C[C@@](C)(O)[C@H]21` belongs 15.2% (inactive); to `CC1(CO)CCCC2(C)C3COC(=O)C3=CC(O)C12` (stereo not given), -8.04% (inactive); to `CC1=C2C[C@@]3(C)[C@@H](CCC[C@@H]3C)C[C@@]2(O)OC1=O`, -4.46% (inactive). Turning to `CC1=C(C(=O)OCc2ccccc2)C(c2ccc(-c3ccccc3)cc2)NC(=O)N1CCCCCC(=O)O` (stereo not given), the activation is 12.3% (inactive). In the case of `COc1cc(/C=C2\CCCN([C@@H](C)c3ccc(F)cc3)C2=O)ccc1-n1cnc(C)c1`, the activation is -22.3% (inactive). The value for `COCCOCCOc1ccc(C2=N[C@@](C)(C(=O)O)CS2)c(O)c1` was 1.67% (inactive); that for `CCCCS(=O)(=O)N[C@@H](Cc1ccc(OCCCCC2CCNCC2)cc1)C(=O)O` was -22% (inactive) and 10.3% (inactive).

`N#Cc1cccc(-c2nc(-c3cccnc3)no2)c1`: the activation is -3.34% (inactive). With `C[C@]1(O)CC[C@@H]2C(C(=O)O)=CO[C@@H](O[C@@H]3O[C@H](COC(=O)/C=C/c4ccc(O)c(O)c4)[C@@H](O)[C@H](O)[C@H]3O)[C@@H]21`, the activation is 0% (inactive). The value for `OC1COC(OCC2OC(OCCc3ccccc3)C(O)C(O)C2O)C(O)C1O` (stereo not given) was -11.5% (inactive); that for `C[C@@H]1CN(Cc2ccccc2)C[C@H]1c1nc2c(cnn2C2CCOCC2)c(=O)[nH]1` was 18.8% (inactive); that for `C=Cc1ccc(O[C@@H]2O[C@H](CO[C@@H]3O[C@@H](C)[C@H](O)[C@@H](O)[C@H]3O)[C@@H](O)[C@H](O)[C@H]2O)cc1` was 0.893% (inactive). To `C[C@@H]1CC[C@@]2(OC1)O[C@H]1C[C@H]3[C@@H]4CC=C5C[C@@H](O)CC[C@]5(C)[C@H]4CC[C@]3(C)[C@H]1[C@@H]2C` belongs -4.46% (inactive). The value for `C[C@]12CC[C@@H]3c4ccc(O)cc4CC[C@H]3[C@@H]1C[C@@H](O[C@@H]1O[C@H](C(=O)O)[C@@H](O)[C@H](O)[C@H]1O)[C@@H]2O` was -6.33% (inactive). Turning to `CC(=C\C(C)O)/C=C(\C)C(=O)CC1CC(CC(N)=O)CC(=O)O1` (stereo not given), the activation was -16.8% (inactive).

For `CC1NC(=O)CNC(=O)C(C(C)C)NC(=O)C2CCCN2C(=O)C(C(C)C)NC(=O)C(Cc2c[nH]c3ccccc23)NC1=O` (stereo not given) (cyclo(GAWVPV); configuration not given here), the activation was 3.57% (inactive). Turning to `C/C(CO)=C1/CCC23COC(C2)C(O)(C(=O)O)CCC13` (stereo not given), the activation was 0% (inactive). The value for `CC(=O)O[C@H]1[C@H](C)[C@@H](O)[C@H]2[C@@H]1C=C(C(=O)O)[C@H]1C[C@@H]3[C@H]([C@H]21)[C@H]1C(=O)O[C@@H]2CC[C@@]3(C)O[C@]1(O)[C@@H]2C` was -11.5% (inactive); that for `C=C1CO[C@@]2(O[C@H]3CC4C5CC=C6C[C@@H](O)C[C@@H](O[C@@H]7OC[C@H](O)[C@H](O[C@@H]8OC[C@@H](O)[C@H](O)[C@H]8O)[C@H]7O[C@@H]7O[C@@H](C)[C@H](OC(C)=O)[C@@H](OC(C)=O)[C@H]7OC(C)=O)[C@]6(C)C5CC[C@]4(C)[C@@H]3[C@@H]2C)[C@@H](O)[C@H]1OC1OC(C)C(O)C(O)C1O` (stereo not given in full) was -6.87% (inactive).

Turning to `CNc1nc(Cc2ccccc2)nc2c1CCNC[C@@H]2C`, the activation was 19% (inactive). On to `COC(=O)C1=C2Nc3ccccc3C23CCN2CCCC(C(C)O)(C1)C23` (stereo not given), for which the activation is 18.8% (inactive). As for `CC1(O)CC(O)C2(O)C=COC(O[C@@H]3O[C@H](CO)[C@@H](O)[C@H](O)[C@H]3O)C12` (stereo not given in full), the activation is 0.893% (inactive). As for `CC1=C2C(=O)C=C(CO)[C@@H]2[C@H]2OC(=O)[C@H](C)[C@@H]2[C@@H](O)C1`, the activation is -3.57% (inactive). As for `N#Cc1ccc2ncnc(NCCc3ccccc3)c2c1`, the activation is -3.57% (inactive). The value for `CC1CCC2(NC1)OC1C(O)C3C4CCC5CC(O[C@@H]6O[C@H](CO)[C@@H](O)[C@H](O)[C@H]6O[C@@H]6O[C@@H](C)[C@H](O)[C@@H](O)[C@H]6O)CCC5(C)C4CCC3(C)C1C2C` (stereo not given in full) was -15.3% (inactive). `CC1=C(CCC(C)CC(=O)O)[C@@]2(C)CCCC(C)(C)C2CC1=O` (stereo not given in full): the activation is -29.5% (inactive).

Take `COC(=O)c1cc(OC)c(O[C@@H]2O[C@@H](C)[C@H](O)[C@@H](O)[C@H]2O)c(OC)c1`: the activation was 1.53% (inactive). The value for `C=C1CCC[C@]2(C)CC/C(=C(/CO)C(=O)OC)C[C@@H]12` was 18.8% (inactive); that for `C/C=C(\C)C(=O)O[C@H]1[C@H](O)[C@]2(COC(C)=O)[C@H](O)C[C@]3(C)C(=CCC4[C@@]5(C)CC[C@H](O[C@@H]6O[C@H](C(=O)O)[C@@H](O[C@@H]7O[C@H](CO)[C@@H](O)[C@H](O)[C@H]7O)[C@H](O)[C@H]6O[C@@H]6O[C@H](CO)[C@@H](O)[C@H](O)[C@H]6O)[C@](C)(CO)C5CC[C@]43C)[C@@H]2CC1(C)C` (stereo not given in full) was -8.4% (inactive); that for `COc1cc2c(c(O)c1OC/C=C(\C)CC/C=C(/C)CCC=C(C)C)CN(C(CCC(=O)O)C(=O)O)C2=O` (stereo not given) was -30.5% (inactive). The value for `CC(=O)O[C@@]1(C)C[C@@H](O)[C@]2(O)C=CO[C@@H](O[C@@H]3O[C@H](CO)[C@@H](O)[C@H](O)[C@H]3O)[C@@H]21` was -14.5% (inactive); that for `OC[C@H]1O[C@@H](O[C@H]2[C@H](OCc3ccccc3)O[C@H](CO[C@@H]3OC[C@@H](O)[C@H](O)[C@H]3O)[C@@H](O)[C@@H]2O)[C@H](O)[C@@H](O)[C@@H]1O` was -15.2% (inactive).

On to `CN[C@H](C(=O)N[C@H](C(=O)N(C)[C@H](/C=C(\C)C(=O)O)C(C)C)C(C)(C)C)C(C)(C)c1ccccc1`, for which the activation was 15.8% (inactive).

As for `O=c1[nH]ccc2cc(OC3CCNCC3)ccc12`, the activation is -7.14% (inactive).
